High-throughput results from PubChem.
Rows were chosen to be rich in hits. Some 5.4% of all compounds tested hit in one or more screens of this group.
Marburg entry inh – blocks Marburg virus binding to or entry into cells. AID 540276. Marburg virus pseudotyped entry inhibition, cell reporter. Potency, µM (doses to about 37.8 µM), inactives show at the top dose activity change, negative = inhibition, hits mostly inhibitors. 300,000 compounds, 1.8% hits; calls by dose curve; tested in HEK293 cells
Vaccinia mCherry – vaccinia inhibition (mCherry reporter); Vaccinia virus mCherry reporter infection, fluorescence; Potency, µM (titrated, usually from 36.5 µM), for inactives: at the highest dose activity change, negative = inhibition, usual class: inhibitors; 310,000 compounds, 0.63% hits; calls by dose curve; tested in A549 cells; note: nearly all actives have a fitted effect of over 35% in size
FMDV inh – blocks foot and mouth disease virus; FMDV antiviral cell-based qHTS; Potency, µM (titrated, usually from 57.9 µM), for the others: at the top dose activity change, negative = inhibition, most hits filed as inhibitors; 410,000 compounds, 1.2% hits; AID 1159524; calls by dose curve; tested in HEK293T cells; note: read-out not given here; nearly all actives have a fitted effect of over 45% in size
Sm TGR inh – S. mansoni TGR enzyme inhibition | 360,000 compounds, 3% hits | Potency, µM (highest dose often 114 µM), for inactives: at the highest dose activity change, negative = inhibition, usual class: inhibitors | purified TGR, DTNB reduction, TNB absorbance 405 nm | Q962Y6; active = well fitted inhibition curve with a large enough effect; inconclusive = small, poorly fitted or top-dose-only effect; inactive = no such curve, though single readings can be large or run the other way; note: nearly all actives have a fitted effect of over 60% in size
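TGR 20 nM + NADPH 100 uM (dispensed conc.), cpd preinc 15 min RT; start with NADPH (500 uM addition) then DTNB (15 mM addition). Kinetic TNB absorbance, 405 nm filter. Four-parameter Hill fit across titration.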
Lassa entry inh – inhibitors of Lassa virus binding or cell entry. Lassa virus pseudotype entry inhibition, cell reporter. 300,000 compounds, 1.2% hits. Potency, µM (top dose mostly 37.9 µM), without a hit: at the highest dose activity change, negative = inhibition, most hits filed as inhibitors. AID 540256; calls by dose curve; tested in HEK293 cells; note: nearly all actives have a fitted effect of over 50% in size
VACV Venus inh – vaccinia inhibition (Venus reporter); AID 720580; 330,000 compounds, 0.46% hits; Vaccinia virus Venus reporter expression, fluorescence; Potency, µM (titrated, usually from 36.5 µM), without a hit: at the top dose activity change, negative = inhibition, usual class: inhibitors; calls by dose curve; tested in A549 cells; note: nearly all actives have a fitted effect of over 30% in size
Starred values were filed as active, the others as inactive; i = inactive; ? = inconclusive; . = not tested or not shown; [ ] = dose if it differs, or a comment. % is set by controls: 0 for no effect and ±100 for the full control effect; potency is the fitted concentration of half-maximal effect.

SMILES	Marburg entry inh	Vaccinia mCherry	FMDV inh	Sm TGR inh	Lassa entry inh	VACV Venus inh
COc1ccccc1N1CSC2=C(C#N)C(c3ccc(SC)cc3)CC(=O)N2C1 (configuration not stated)	.	15%	-6%	?	.	-5%
CC1CCCCN1C(=O)c1ccc2c(c1)N(Cc1ccc(Cl)cc1)C(=O)c1ccccc1S2=O (configuration not stated)	?	-5%	-3%	4%	?	-7%
CC(C)NC(=O)NC(=O)CSc1nnc(COc2ccccc2F)n1C(C)C1CC2CCC1C2 (configuration not stated)	?	.	28µM*	5%	18µM*	.
CC1(C)CC(=O)C(Sc2ccccc2C(=O)O)=C(O)C1	?	-12%	-8%	-15%	-1%	-3%
O=C(c1ccco1)N1CCN(c2ncnc3sc4c(c23)CCC4)CC1	-5%	?	?	11µM*	-8%	-14%
CN[C@H]1CCc2cc(OC)c(OC)c(OC)c2-c2ccc(N(C)CC(OC)OC)c(=O)cc21	.	.	-10%	0%	.	.
COc1ccc(N2C(=O)CC(N3CCC(n4c(=O)[nH]c5ccccc54)CC3)C2=O)cc1 (configuration not stated)	17%	.	0%	35µM*	4%	.
O=[N+]([O-])c1cc(S(=O)(=O)/N=C(/c2ccccc2)N2CCOCC2)ccc1Cl	.	-10%	0%	45µM*	.	-6%
COc1ccc(F)cc1-c1cc(C(=O)Nc2ccc(C)c(NS(C)(=O)=O)c2)[nH]n1	.	12%	35µM*	.	.	-20%
Brc1ccc2ncnc(NCc3ccco3)c2c1	?	-1%	14µM*	?	?	-27%
COC(=O)CN1C(=O)C(C)(C)c2cc(S(=O)(=O)Nc3ccc(C(C)C)cc3)ccc21	.	-7%	18%	11%	-15%[46.1 µM]	2%
O=C(c1cccnc1)C1CCCN(Cc2ccc3c(c2)CN(C(=O)c2cccs2)CCO3)C1 (configuration not stated)	.	-11%	-5%	.	.	-17%
CC(=O)Oc1ccccc1C(=O)O	?	-12%	-17%	.	?	-8%
CN1CCN(P(=O)(c2ccccc2)c2nc3ccccc3s2)CC1 (configuration not stated)	-15%	?	.	-26%	7%	-14%
O=C(N/N=C1\C[C@@H](O)[C@@H](O)[C@@H]2[C@@H]3C(=O)N(C4CCCCC4)C(=O)[C@@H]3CC[C@@H]12)OCc1ccccc1	-13%[14.2 µM]	.	.	.	.	.
Cc1ccc(C(=O)NC(=S)Nc2ccc(NC(=O)c3cccc(Cl)c3)cc2)cc1	1.3µM*	-10%	3%	7%	2.3µM*	-5%
O=C(CN1CCN(C2CCCCC2)CC1)c1ccc2cc[nH]c2c1	.	-33%	5%	32µM*	.	-1%
CN(C)CC(C)(O)c1ccc2c(c1)CN(Cc1cccn1-c1ncccn1)CCO2 (configuration not stated)	.	-6%	-10%	.	.	4%
COc1cc2c(cc1NC(=O)c1ccc(C)c([N+](=O)[O-])c1)oc1ccccc12	?	-3%	-15%	2%	-3%	-2%
COc1ccccc1CN(CC(=O)NCc1ccco1)C(=O)CNS(=O)(=O)c1ccccc1	0%	.	-12%	50µM*	-15%	?
O=C(NC(=S)Nc1ccc(Cl)cn1)c1cccs1	?	.	96%	0%	?	-10%
O=C(c1cccc(Cl)c1)N1CCC(=O)N([C@H](COCc2ccccc2)Cc2ccccc2)CC1	.	1%	-7%	.	.	-6%
O=C(CN1CCOCC1)c1ccc(Br)cc1	-2%[46.1 µM]	-12%	3%	35µM*	-4%[46.1 µM]	-6%
CCc1ccc(C(=O)C[N+]2(C)CCOCC2)cc1	.	-14%	.	.	.	-6%
CCOC(=O)C1CCCN(c2nc3c(S(=O)(=O)c4ccc(C)c(C)c4)nnn3c3ccc(Cl)cc23)C1 (configuration not stated)	2%[46.1 µM]	-16%	-10%	-3%	.	-12%
SMILES	Marburg entry inh	Vaccinia mCherry	FMDV inh	Sm TGR inh	Lassa entry inh	VACV Venus inh
O=[N+]([O-])c1ccc2c(c1)nc1n2CCN(CC2CCCO2)C1 (configuration not stated)	.	.	32%	?	.	.
CN(C)CC(C(=O)c1ccccc1)c1ccccc1 (configuration not stated)	6.3µM*	14µM*	18µM*	35µM*	8.9µM*	10µM*
CC12CCC(=O)C=C1CCC1C2CCC2(C)C(c3csc(N)n3)CCC12 (configuration not stated)	?	i	13µM*	.	13µM*	-27%
Cc1ccc(N2C(=O)CS(=O)(=O)CC2=O)cc1	?	i	7%	8.9µM*	22%[46.1 µM]	-4%
COc1cc(F)ccc1-c1cc(C(=O)Nc2ccc(C)c(NS(C)(=O)=O)c2)[nH]n1	.	i	25µM*	.	.	-7%
COc1cc2c(cc1OC)CN(c1nc(-c3cccnc3)nc3ccccc13)CC2	?	-25%	16µM*	?	?	-30%
CCC1CN(CC(=O)NC(C)c2cn(C)nc2C)Cc2cc(OC)ccc2O1 (configuration not stated)	.	-9%	-8%	.	.	3%
CC(C)Oc1ccc(CNC(=O)CN2C(=O)CCn3nc(-c4cn(C)c5ccccc45)cc32)cc1	.	-15%	-7%	-1%	5%[46.1 µM]	-13%
CS(=O)(=O)N(Cc1cccc(CN(C(C(=O)O)c2ccccc2)S(C)(=O)=O)c1)C(C(=O)O)c1ccccc1 (configuration not stated)	.	i	-5%	5µM*	.	-7%
CCCCCCN1C[C@H](n2cc(C3CC3)nn2)[C@@H](O)C[C@H]1c1ccc(Cl)cc1	.	.	.	.	16µM*	.
COc1cc(=O)n2c(c1C(=O)N(C)Cc1ccsc1)CCN(Cc1c(C)nn(C)c1Cl)CC2	.	-9%	0%	.	.	-2%
CCOc1ccc2nc(N3CCCC(C(=O)NCc4ccccc4OC)C3)sc2c1 (configuration not stated)	5%[46.1 µM]	5%	5%	4%	.	-7%
COc1ccc(OC)c(C2C=C(C34CC5CC(CC(C5)C3)C4)NC(=S)N2)c1 (configuration not stated)	7.1µM*	-20%	-1%	-8%	?	-18%
O=C(CCl)NCCCN(C(=O)C(Cl)Cl)c1ccc([N+](=O)[O-])cc1	.	.	-29%	28µM*	.	.
COc1ccc(Nc2nnc(-c3ccc(C)c(S(=O)(=O)N4CCN(C)CC4)c3)c3ccccc23)cc1	-3%[46.1 µM]	-18%	2%	6%	-14%[46.1 µM]	?
CO/N=C/C(c1ncc(C(F)(F)F)cc1Cl)S(=O)(=O)c1ccccc1 (configuration not stated)	0%[46.1 µM]	-15%	16%	-45%	23%[46.1 µM]	-18%
CC(C)(C)CN1CCNC[C@H]1Cc1cccc2ccccc12	.	-12%	-14%	22µM*	.	-19%
Cn1c(=O)c(=O)n(C)c2cc(N3CCOCC3)c(NS(=O)(=O)c3ccc([N+](=O)[O-])cc3)cc21	.	.	3%	-31%	.	.
CCc1nnc(SCc2ccc(F)cc2Cl)c2cc3sc(C)cc3n12	.	-4%	-13%	6%	8%[46.1 µM]	-11%
O=C(O)c1cn(-c2ccccc2)nc1-c1cccnc1	6%	.	-6%	3%	12%	.
